Experiments:
Experiment in all cases: PBM binding z-score (relative to random genomic background probes); higher = stronger binding; sequences stand for … in GC…GCGATTGACAGCGTAGAATGAAGG
[1] = system: RARb homodimer (NR concentration 270 nM)
Procedure, shortened: (§1)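 Binding z-scores take random background probes as their reference. They come from custom Agilent 4×180K protein-binding microarrays incubated 1 h with ligand-free nuclear receptor dimers, with antibodies against each partner (one per run) detecting binding. Scanned fluorescence was regression-normalized.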

[2] = system: RARg:RXRa (NR concentration 270 nM, RXRa partner concentration 90 nM)
Procedure, shortened: as §1

[3] = system: RARg homodimer (NR concentration 270 nM)
Procedure, shortened: as §1

[4] = system: RXRa DBDmut IVT, anti-RXR (DBD mutation: RXRa K156A/R161A, NR concentration 90 nM)
Procedure, shortened: as §1

[5] = system: RXRa homodimer (NR concentration 180 nM)
Procedure, shortened: as §1

[6] = system: THRa:RXRa (NR concentration 90 nM, RXRa partner concentration 90 nM)
Procedure, shortened: as §1

[7] = system: THRa homodimer (NR concentration 90 nM)
Procedure, shortened: as §1

[8] = system: VDR homodimer (NR concentration 270 nM)
Procedure, shortened: as §1

Row | Sequence | PBM binding z-score [1] | PBM binding z-score [2] | PBM binding z-score [3] | PBM binding z-score [4] | PBM binding z-score [5] | PBM binding z-score [6] | PBM binding z-score [7] | PBM binding z-score [8]
1 | AGAACGAGGGCGCGCTGAGTTGATAGCAGAGTAG | -0.416 | 0.211 | 0.0624 | 0.991 | 0.444 | 0.45 | -0.623 | 0.824
2 | AGAATGAGGTTACTAAGATCAGGGAATTGCGGTC | 1.12 | 1.25 | 1.15 | 1.43 | 1.98 | 2.28 | 0.919 | 0.836
3 | CCGATTGGGGCAAGGTTACCATAACGCACAGCCA | 1 | 1.02 | 1.3 | 0.17 | 1.09 | 1.2 | 0.241 | -0.398
4 | TCTTGTAGATAAATAGAGGTTAAGAAAGTGCGCT | 1.11 | 0.845 | 0.418 | 1.3 | 1.46 | 1.54 | -0.012 | 0.923
5 | CAAACTAGCTCACGAAAGGTCAAAGTCGAATGAC | 4.81 | 5.46 | 5.04 | 1.31 | 6.26 | 3.62 | 0.952 | 2.53
6 | TCTTGTGGATCAAGCAGGTTAAGAAAGCCTGAGT | 0.266 | -0.132 | -0.515 | 0.604 | 0.211 | 0.309 | -0.303 | 0.15
7 | GCTCGTTGGTCAGTAAAAGGTCACACACCGGTCG | 5.31 | 5.69 | 5.36 | 0.666 | 5.85 | 3.91 | 2.35 | 2.44

— the supplement of paper PMC6555819
